Assay [1] relates to Plasmodium falciparum Sir2 (PF13_0152, Sir2A). In words: Plasmodium falciparum Sir2A binding compounds – biochemical, small-molecule microarray, 635 nm fluorescence, primary screen (AID 1098).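 Also: score merges spot fluorescence intensity with its signal-to-noise ratio.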 Conditions: fluorescence 635 nm, higher = more signal.
Assay [2] can be described thus: probe aDKK1 binding to arrayed compounds – biochemical, biotinylated probe, 635/667 nm fluorescence, primary screen (AID 1099).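 Also: score merges 667nm spot fluorescence with signal to noise across triplicate slides.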 Conditions: small-molecule microarray, higher = more signal.
Assay [3] can be described thus: probe aCHRDL2 binding to arrayed compounds – biochemical, biotinylated probe, 635/667 nm fluorescence, primary screen (AID 1100). Conditions: small-molecule microarray, higher = more signal.
Assay [4] in a line: change in splice reporter luminescence, either direction, cell-based, HEK293, spliceosome inhibition project, primary screen (AID 1101).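 Also: HEK293 cells carrying a splicing-competent luciferase reporter gene; test concentration not given here.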 Conditions: HEK293 splicing luciferase reporter, 24 h, higher = more signal, called active from +8 up or from −8 down.
Assay [5] has as its target Fibroblast growth factor 10 (Homo sapiens) (UniProt O15520). The assay is described as follows: compounds binding fibroblast growth factor 10 – biochemical, small-molecule microarray, 635 nm fluorescence, primary screen (AID 1102). Conditions: FGF10 binding, fluorescence 635 nm, higher = more signal.
For assay [6], the system named is glycogen synthase kinase-3 (GSK3A per assay name; protocol says GSK3B). The assay is described as follows: compounds binding glycogen synthase kinase-3 – biochemical, small-molecule microarray, 635 nm fluorescence, GSK3A, primary screen (AID 1103). Also: the record names both GSK3A and GSK3B. Conditions: fluorescence 635 nm, higher = more signal.
For assay [7], the target named is Epidermal growth factor receptor (Homo sapiens) (UniProt P00533). In words: compounds binding epidermal growth factor receptor – biochemical, small-molecule microarray, 635 nm fluorescence, primary screen (AID 1104).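 Also: score merges 667 nm emission intensity with spot signal to noise over triplicate slides.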 Conditions: EGFR binding, higher = more signal.
The target in assay [8] is Follistatin-related protein 3 (Homo sapiens) (UniProt O95633). The assay is described as follows: compounds binding follistatin-related protein 3 – biochemical, small-molecule microarray, 635 nm fluorescence, primary screen (AID 1105).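 Also: score merges emission near 667 nm and signal to noise per printed spot across three slides.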 Conditions: FSTL3 binding, higher = more signal.
Assay [9] concerns the target Dickkopf-related protein 1 (Homo sapiens) (UniProt O94907). In words: small molecules binding DKK1 protein – biochemical, small-molecule microarray, 635 nm fluorescence scan, primary screen (AID 1106).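 Also: score merges emission near 667 nm with signal to noise over three replicate slides.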 Conditions: higher = more signal.
Assay [10] concerns Inhibin beta A chain (activin A). In words: small molecules binding activin A – biochemical, small-molecule microarray, 635 nm fluorescence scan, primary screen (AID 1107).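 Also: mouse activin A protein probed at 4.33 µg/mL on printed slides; score merges bound-protein fluorescence near 667 nm with spot signal-to-noise.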 Conditions: INHBA, higher = more signal.
The test system of assay [11] is Human papillomavirus type 1a protein E7 (residues 44-93). The assay is described as follows: small molecules binding HPV E7 44-93 – biochemical, small-molecule microarray, residues 44-93, 635 nm fluorescence, primary screen (AID 1108).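 Also: E7 fragment applied at 1 µg/mL in TBST for 1 h at 4 C; score combines spot fluorescence with its signal to noise ratio.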 Conditions: fluorescence 635 nm, higher = more signal.
A short description of assay [12]: hepatitis C replication reporter changes, two-sided – Huh7 cells, luciferase reporter, HCV replication inhibitor project, primary screen (AID 1109).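 Also: huh7 hepatoma cells harbouring a luciferase neomycin HCV replicon reporter; luciferase luminescence as measure of HCV replicon replication; test concentration not given here.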 Conditions: Huh7 HCV replicon luciferase reporter, 48 h; higher = more signal. In general terms: In a reporter assay the amount or activity of a reporter protein is the signal.
The target in assay [13] is Left-right determination factor 2 (Homo sapiens) (UniProt O00292). The assay is described as follows: small molecules binding LEFTY2 protein – biochemical, small-molecule microarray, 635 nm fluorescence scan, primary screen (AID 1110). Conditions: higher = more signal.
Assay [14] addresses Calmodulin-1 (Homo sapiens) (UniProt P0DP23). The assay is described as follows: small molecules binding calmodulin-1 with EGTA – biochemical, small-molecule microarray, Cy5-labelled CALM1, profiling panel (AID 1111).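 Also: labelled calmodulin applied in Tris saline Tween buffer holding calcium plus EGTA and DTT.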 Conditions: Cy5-CALM1 binding fluorescence, higher = more signal.
The target is the same in assay [15]. In words: small molecules binding Ca-loaded calmodulin-1 – biochemical, small-molecule microarray, Cy5-labelled CALM1, plus calcium, artefact control for SMM control-protein annotation, profiling panel (AID 1112).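 Also: score merges spot fluorescence with signal to noise from triplicate slides.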 Conditions: Cy5-CALM1 binding fluorescence, higher = more signal.
The nature of assay [16]: probe aWnt5a binding to arrayed compounds – biochemical, biotinylated probe, 635/667 nm fluorescence, primary screen (AID 1113).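 Also: score merges 667 nm fluorescence intensity with signal-to-noise per printed feature.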 Conditions: small-molecule microarray, higher = more signal.
Assay [17] is described as follows: probe aShh binding to arrayed compounds – biochemical, biotinylated probe, 635/667 nm fluorescence, primary screen (AID 1114).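 Also: probe is biotin-labelled aShh protein from a stem cell growth factor screen; measures binding of labelled protein to compounds printed on the slide; score merges feature fluorescence at 667 nm with signal-to-noise.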 Conditions: small-molecule microarray, higher = more signal.
Assay [18] in a line: probe aNog binding to arrayed compounds – biochemical, biotinylated probe, 635/667 nm fluorescence, primary screen (AID 1115).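 Also: probe is biotinylated aNog protein used at 0.15 µg/mL for 1 h at 4 C; z-score combines 667 nm fluorescence of each spot with its signal to noise.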 Conditions: small-molecule microarray, higher = more signal.
In assay [19] the target is Torsin-1A-interacting protein 1 (Homo sapiens) (UniProt Q5JTV8). In words: compound microarray binding of lysate hLAP1 – cell lysate, small-molecule microarray, COS7 lysate, 635/667 nm fluorescence, primary screen (AID 1116). Conditions: 635 nm fluorescence, higher = more signal.
In assay [20] the target is Alpha-bungarotoxin (Bungarus multicinctus) (UniProt P60615). In words: compounds binding labelled alpha-BTX control protein – biochemical, small-molecule microarray, Alexa647 label, 635/667 nm fluorescence, artefact control for SMM control protein annotation, profiling panel (AID 1117). Conditions: alpha-BTX-A647 binding fluorescence, higher = more signal.

The source made the active and inactive calls.

Fibroblast growth factor 10 (Homo sapiens), sequence (O15520 whole entry, looked up): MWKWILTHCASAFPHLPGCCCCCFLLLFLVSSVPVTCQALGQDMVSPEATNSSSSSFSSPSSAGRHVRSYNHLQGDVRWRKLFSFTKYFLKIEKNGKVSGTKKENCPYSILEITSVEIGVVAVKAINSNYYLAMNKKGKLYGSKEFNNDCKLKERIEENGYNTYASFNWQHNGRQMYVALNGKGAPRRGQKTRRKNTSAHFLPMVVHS
Epidermal growth factor receptor (Homo sapiens), sequence (P00533 whole entry, looked up): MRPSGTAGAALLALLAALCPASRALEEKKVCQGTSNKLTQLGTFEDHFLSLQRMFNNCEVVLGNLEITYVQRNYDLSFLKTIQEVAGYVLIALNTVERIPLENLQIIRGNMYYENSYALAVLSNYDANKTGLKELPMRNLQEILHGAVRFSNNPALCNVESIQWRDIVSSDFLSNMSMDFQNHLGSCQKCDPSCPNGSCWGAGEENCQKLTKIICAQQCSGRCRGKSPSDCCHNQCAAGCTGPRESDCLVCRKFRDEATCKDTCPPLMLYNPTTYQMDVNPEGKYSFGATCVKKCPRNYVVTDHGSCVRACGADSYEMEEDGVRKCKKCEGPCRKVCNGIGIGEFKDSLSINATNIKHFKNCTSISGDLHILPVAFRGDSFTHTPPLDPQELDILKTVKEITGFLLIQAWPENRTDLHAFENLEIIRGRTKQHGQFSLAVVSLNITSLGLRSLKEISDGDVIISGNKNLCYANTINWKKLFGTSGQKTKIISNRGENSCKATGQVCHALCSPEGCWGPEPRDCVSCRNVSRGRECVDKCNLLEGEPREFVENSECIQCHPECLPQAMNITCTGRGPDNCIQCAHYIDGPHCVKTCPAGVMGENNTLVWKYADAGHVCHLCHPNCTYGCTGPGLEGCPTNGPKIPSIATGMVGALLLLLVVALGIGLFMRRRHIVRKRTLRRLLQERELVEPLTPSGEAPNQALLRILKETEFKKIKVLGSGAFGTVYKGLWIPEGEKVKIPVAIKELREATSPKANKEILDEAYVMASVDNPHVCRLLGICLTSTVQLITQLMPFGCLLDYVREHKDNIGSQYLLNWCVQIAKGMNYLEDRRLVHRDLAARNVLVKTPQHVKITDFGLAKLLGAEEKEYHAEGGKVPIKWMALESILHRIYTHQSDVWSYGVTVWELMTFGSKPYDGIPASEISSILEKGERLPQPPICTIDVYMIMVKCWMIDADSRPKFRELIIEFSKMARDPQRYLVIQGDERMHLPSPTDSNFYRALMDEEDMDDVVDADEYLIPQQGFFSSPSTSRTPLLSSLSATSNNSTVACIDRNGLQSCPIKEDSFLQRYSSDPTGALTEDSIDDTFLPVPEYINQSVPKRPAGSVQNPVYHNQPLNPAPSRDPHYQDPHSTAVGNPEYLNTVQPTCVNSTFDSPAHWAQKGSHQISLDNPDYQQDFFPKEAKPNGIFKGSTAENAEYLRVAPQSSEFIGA
Alpha-bungarotoxin (Bungarus multicinctus), sequence (P60615 whole entry, looked up): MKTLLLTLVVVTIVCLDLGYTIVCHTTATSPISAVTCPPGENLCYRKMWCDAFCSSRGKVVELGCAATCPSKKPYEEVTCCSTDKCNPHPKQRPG
Left-right determination factor 2 (Homo sapiens), sequence (O00292 whole entry, looked up): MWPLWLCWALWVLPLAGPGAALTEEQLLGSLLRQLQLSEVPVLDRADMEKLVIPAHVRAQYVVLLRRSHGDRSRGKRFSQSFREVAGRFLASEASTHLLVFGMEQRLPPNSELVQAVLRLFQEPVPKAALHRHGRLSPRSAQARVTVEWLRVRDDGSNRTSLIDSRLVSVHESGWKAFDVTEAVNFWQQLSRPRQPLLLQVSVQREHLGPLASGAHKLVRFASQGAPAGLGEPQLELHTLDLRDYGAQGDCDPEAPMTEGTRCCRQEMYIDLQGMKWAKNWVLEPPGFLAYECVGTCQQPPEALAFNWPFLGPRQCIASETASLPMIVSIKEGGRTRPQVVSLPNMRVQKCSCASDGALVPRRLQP
Dickkopf-related protein 1 (Homo sapiens), sequence (O94907 whole entry, looked up): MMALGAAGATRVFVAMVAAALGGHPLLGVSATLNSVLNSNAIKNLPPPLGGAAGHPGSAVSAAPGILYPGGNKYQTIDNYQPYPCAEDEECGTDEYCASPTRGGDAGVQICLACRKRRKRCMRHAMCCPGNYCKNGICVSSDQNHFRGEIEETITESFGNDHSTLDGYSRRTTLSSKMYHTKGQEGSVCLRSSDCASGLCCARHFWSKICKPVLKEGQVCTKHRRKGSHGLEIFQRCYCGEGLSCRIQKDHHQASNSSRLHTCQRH
Follistatin-related protein 3 (Homo sapiens), sequence (O95633 whole entry, looked up): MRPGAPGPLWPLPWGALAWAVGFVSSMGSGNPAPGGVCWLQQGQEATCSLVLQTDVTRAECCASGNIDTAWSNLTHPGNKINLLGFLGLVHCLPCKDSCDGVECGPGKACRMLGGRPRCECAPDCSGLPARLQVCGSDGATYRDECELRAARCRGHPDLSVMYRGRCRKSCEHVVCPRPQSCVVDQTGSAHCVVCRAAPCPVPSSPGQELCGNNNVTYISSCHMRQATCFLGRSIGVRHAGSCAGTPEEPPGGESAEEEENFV
Torsin-1A-interacting protein 1 (Homo sapiens), sequence (Q5JTV8 whole entry, looked up): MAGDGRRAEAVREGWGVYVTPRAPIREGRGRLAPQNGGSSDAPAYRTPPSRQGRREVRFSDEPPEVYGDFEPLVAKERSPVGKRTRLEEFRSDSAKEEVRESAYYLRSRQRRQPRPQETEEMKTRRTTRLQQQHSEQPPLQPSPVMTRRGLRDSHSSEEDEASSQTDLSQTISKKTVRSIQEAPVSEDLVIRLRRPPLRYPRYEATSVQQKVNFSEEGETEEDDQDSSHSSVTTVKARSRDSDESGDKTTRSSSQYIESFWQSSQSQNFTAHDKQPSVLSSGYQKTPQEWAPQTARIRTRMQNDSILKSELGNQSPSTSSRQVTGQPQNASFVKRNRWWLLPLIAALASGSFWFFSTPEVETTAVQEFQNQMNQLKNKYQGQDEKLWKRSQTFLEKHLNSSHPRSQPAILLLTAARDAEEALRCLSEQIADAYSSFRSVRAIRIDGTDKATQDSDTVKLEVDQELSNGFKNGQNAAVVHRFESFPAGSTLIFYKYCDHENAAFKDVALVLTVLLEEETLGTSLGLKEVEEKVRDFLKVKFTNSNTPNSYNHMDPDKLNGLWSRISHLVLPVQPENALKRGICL

As for `C=CCC(OC(C)=O)[C@@H]1[C@@H](N(Cc2ccc(-c3ccccc3)cc2)C(=O)c2ccc(C)cc2)c2cc(OCCCO)ccc2N1C(=O)Cc1ccc(OC)cc1` (stereo not given in full), the composite z-score is 1.36 in assay [1]; -0.0745 in assay [2]; -0.216 in [3]; 0.191 in assay [5]; -0.159 in assay [6]; 0.0485 in assay [7]. Further, the composite z-score is 0.0762 in [8]; 0.22 in [9]; 1.23 in assay [10]; 0.422 in assay [11]; 0.0181 in assay [13]; -0.0181 in [14]. Moreover, the composite z-score in assay [15] was -0.164; in assay [16], 0.0115; in assay [17], -0.273; in assay [18] it was -0.0579; in [19], 0.0982; in assay [20] it was 1.73. The z-score in [4] is -1.03 (inactive); in [12], -0.75.
Regarding `Cc1ccc(S(=O)(=O)N2CC(C(=O)O)=CCC2c2ccccc2)cc1` (stereo not given), the composite z-score in assay [1] was 1.11; in assay [2] it was 0.133; in [3] it was 0.696; in assay [5] it was -0.265; in assay [6], -0.5; in assay [7] it was -0.638. The composite z-score in assay [8] was -0.95; in [9], -1.6; in assay [10], -0.538; in assay [11], 0.467; in assay [13] it was -1.58; in [14], 0.0207. Besides, the composite z-score in assay [15] is 0.52; in assay [16] it was 0.173; in assay [17], 0.0639; in assay [18], -0.468; in assay [19], 0.505; in assay [20], 0.277. Besides, the z-score in [4] was 0.566 (inactive); in [12], -0.212.
Turning to `C=CCC(OC(C)=O)[C@@H]1[C@@H](N(Cc2ccc(-c3ccccc3)cc2)C(=O)c2ccc(C)cc2)c2cc(OCCCO)ccc2N1C(=O)c1ccc2ccccc2n1` (stereo not given in full), the composite z-score in [1] was -0.124; in assay [2] it was -0.053; in [3], 0.529; in [5], -0.0241; in assay [6], -0.609; in assay [7], -0.236. The composite z-score is -0.374 in assay [8]; -0.144 in assay [9]; 1.39 in [10]; -0.6 in assay [11]; 0.755 in assay [13]; -0.248 in assay [14]. Also, the composite z-score in assay [15] is 0.24; in [16], -0.14; in [17] it was -0.181; in assay [18] it was 0.496; in assay [19], 0.234; in assay [20], -0.0983. Besides, the z-score was -1.84 (inactive) in assay [4] and -0.41 in [12].
For the compound `CC(C)[Si]1(C(C)C)O[C@@H](c2ccccc2)c2cc(-c3ccc(-c4ccc(Cl)c(Cl)c4)o3)nc(CCc3ccccc3)c21`, the composite z-score is -0.708 in [1]; 0.147 in [2]; 0.731 in assay [3]; -0.707 in assay [5]; -0.345 in assay [6]; -0.844 in assay [7]. The composite z-score in assay [8] is -1.54; in assay [9], -1.25; in [10], 0.949; in assay [11] it was 0.0027; in assay [13], -1.32; in assay [14], -0.411. Moreover, the composite z-score in assay [15] is 0.873; in assay [16], -0.152; in assay [17], 0.0141; in assay [18], -0.0118; in assay [19], -0.193; in [20], -1.17. Also, the z-score was 0.428 (inactive) in assay [4] and -2.07 in [12].
As to `CO[C@H]1O[C@H](CO)[C@@H](OC(=O)Nc2ccc3c(c2)OCO3)[C@H](OC(=O)Nc2ccc3c(c2)OCO3)[C@H]1OC(=O)Nc1ccc2c(c1)OCO2`, the composite z-score in assay [1] is 1.49; in [2], -0.0124; in assay [3], 0.392; in assay [5], 1.24; in [6], 1.33; in assay [7], 0.258. Also, the composite z-score turned out to be 0.878 in [8]; 0.101 in [9]; 1.14 in assay [10]; 1.45 in assay [11]; 0.265 in assay [13]; 1.52 in assay [14]. In addition, the composite z-score in assay [15] was -0.623; in assay [16], 0.0037; in assay [17], 0.503; in assay [18] it was 0.961; in assay [19] it was 1.21; in assay [20] it was 0.477. Besides, the z-score in assay [4] is -0.295 (inactive); in assay [12] it was -0.36.

Values taken from PubChem BioAssay.
